Test [1] in a line: NCI Yeast Anticancer Drug Screen. Data for the rad50 strain (AID 155).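 Also: 0% = growth of vehicle-only cultures of the same strain.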 Conditions: S. cerevisiae rad50 strain growth inhibition; at 50.0 µM; active compounds read high. The method in brief:
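A DNA repair-deficient yeast mutant serves as the test organism; compound-induced growth inhibition is calculated against vehicle-treated cells.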

Test [2] is described as follows: NCI Yeast Anticancer Drug Screen. Data for the mec2-1 strain (AID 157). Conditions: S. cerevisiae mec2-1 strain, at 50.0 µM, active compounds read high. The method in brief: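 Compounds were applied to mec2-1 yeast cells. Their growth was then compared with that of vehicle-treated cultures to give growth inhibition.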
A short description of test [3]: NCI Yeast Anticancer Drug Screen. Data for the sgs1 mgt1 strain (AID 161).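 Also: 0% = growth of cultures given vehicle only.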 Conditions: S. cerevisiae sgs1 mgt1 strain, at 50.0 µM, active compounds read high. The method in brief: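 Compounds are added to genetically altered yeast, and growth is compared with cultures given vehicle alone to give percent inhibition.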
Test [4] can be described thus: NCI Yeast Anticancer Drug Screen. Data for the cln2 rad14 strain (AID 165).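 Also: 0% = growth equal to vehicle treated cultures.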 Conditions: S. cerevisiae cln2 rad14 strain, at 50.0 µM, active compounds read high. The method in brief:
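Strain: cln2 rad14 yeast, altered in cell cycle control and DNA damage repair. Read-out: growth inhibition vs vehicle.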

Test [5] can be described thus: NCI Yeast Anticancer Drug Screen. Data for the bub3 strain (AID 167). Conditions: S. cerevisiae bub3 mutant strain, at 50.0 µM, active compounds read high. The method in brief: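 Inhibition values come from growth of compound-treated mutant yeast normalised to vehicle-treated controls.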
Test [6] is described as follows: NCI Yeast Anticancer Drug Screen. Data for the mlh1 rad18 strain (AID 175). Conditions: S. cerevisiae mlh1 rad18 strain growth inhibition; at 50.0 µM; active compounds read high. The method in brief:
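A repair-deficient yeast strain is exposed to test compound, and growth is scored relative to vehicle-treated controls.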

About 79,000 compounds went through this panel and 15% of them were active in at least one assay; those are over-represented in the sample as a whole. A number with no mark means an inactive call. Activity calls are given as the source filed them. Rule as the data show it: active = growth inhibition above about 70%; inactive = the rest.

Regarding `C=C(CBr)CCCOCc1ccccc1`, the growth inhibition was 10.8% in test [1]; -7.25% in test [2]; -7.15% in test [3]; 2.1% in test [4]; -5.35% in test [5]; -7.55% in test [6].

As to `CC(N)CCC(=O)O` (stereo not given), the growth inhibition in test [1] is -16.1%; in test [2], -27.4%; in test [3], -15.7%; in test [4] it was -27.2%; in test [5] it was -32.1%; in test [6] it was -31%.

In the case of `Cc1ccc(-c2nc(C)c(C(=O)Nc3ccc(Cl)cc3)s2)cc1`, the growth inhibition in test [1] is -36.6%; in test [2], -25.4%; in test [3], -59.4%; in test [4], 2.85%; in test [5], -12.3%; in test [6], -65.9%.

With `COc1ccc(C(C)=C2C=C(C(C)(C)C)C(=O)C(C(C)(C)C)=C2)cc1`, the growth inhibition in test [1] is -26.6%; in test [2] it was -16.2%; in test [3], -17.4%; in test [4], 34.2%; in test [5], 1.35%; in test [6], -17.4%.

`Cc1c(C)c(C)c(CC2(C)CSC2)c(CC2(C)CSC2)c1C`: the growth inhibition in test [1] is -1.65%; in test [2], -20.2%; in test [3] it was -12.6%; in test [4] it was 14.6%; in test [5], -41.8%; in test [6] it was 10.9%.

In the case of `CCOC(=O)C(=O)C(CCc1ccc2ccc3cccc4ccc1c2c34)C(=O)OCC` (stereo not given), the growth inhibition in test [1] was 10.2%; in test [2], 20.9%; in test [3], 6.55%; in test [4], -21.8%; in test [5] it was 0.35%; in test [6] it was 31.4%.

With `CC(=O)Nc1ccc(/C=N/Nc2ccccc2)cc1`, the growth inhibition was 97.9% (active) in test [1]; 98.8% (active) in test [2]; 98.5% (active) in test [3]; 96.6% (active) in test [4]; 98.5% (active) in test [5]; 98.7% (active) in test [6].

For the molecule `CC(C)OC(=O)c1cc(N)ccc1Cl`, the growth inhibition in test [1] was 29.1%; in test [2], 23.4%; in test [3], 17.4%; in test [4], 2.45%; in test [5], 38.4%; in test [6] it was 34%.

Take `O=c1oc2ccccc2c(=O)n1O`: the growth inhibition in test [1] was 65.8%; in test [2], 10.3%; in test [3], 10.1%; in test [4] it was 9.4%; in test [5] it was 30.1%; in test [6], 43.1%.

In the case of `O=C(Nc1ccccc1F)OCCCl`, the growth inhibition in test [1] is 11.8%; in test [2] it was -23.6%; in test [3] it was 6.55%; in test [4] it was 1.45%; in test [5], 3.55%; in test [6], 4.4%.

For the molecule `O=C(O)C(Cc1ccc(OS(=O)(=O)Cc2ccccc2)cc1)NS(=O)(=O)Cc1ccccc1` (stereo not given), the growth inhibition in test [1] is 29.9%; in test [2], 5.2%; in test [3], 8.1%; in test [4] it was 5.1%; in test [5], 12.4%; in test [6], 24.1%.

In the case of `CCCCCCCCCCCCCCCCCC/C(CC)=N/Nc1ccc([N+](=O)[O-])cc1[N+](=O)[O-]`, the growth inhibition is -21.1% in test [1]; 3.7% in test [2]; -12.2% in test [3]; -25.1% in test [4]; 11.2% in test [5]; 5.55% in test [6].

As for `CC(=O)NO`, the growth inhibition in test [1] is 22.1%; in test [2], -4.05%; in test [3] it was 12.1%; in test [4] it was -7.05%; in test [5] it was -4.6%; in test [6], 11.3%.

`COc1cc(C(=O)CCC(=O)O)c(OC)c(CBr)c1CBr`: the growth inhibition in test [1] was -20.3%; in test [2], -0.4%; in test [3] it was -2.7%; in test [4], -23.8%; in test [5] it was -2.15%; in test [6], -13.8%.

With `CCC(C)NCC/C(=C\[Si](C)(C)C)c1ccccc1` (stereo not given), the growth inhibition was 3.05% in test [1]; -11.8% in test [2]; -11.4% in test [3]; 11.7% in test [4]; -0.15% in test [5]; 8.5% in test [6].

`O=C(OCC(O)C(O)C(O)COC(=O)c1ccccc1)c1ccccc1` (stereo not given): the growth inhibition was -11.6% in test [1]; -5.05% in test [2]; -25.4% in test [3]; -23.6% in test [4]; -22.8% in test [5]; -13.1% in test [6].

Take `CC(=O)/C(C)=C\c1ccc(C(C)C)cc1`: the growth inhibition is 8.85% in test [1]; -12.7% in test [2]; -10.9% in test [3]; -7.2% in test [4]; 10.9% in test [5]; -1.55% in test [6].

With `N#CC1c2ccccc2C=CN1C(=O)c1ccccc1` (stereo not given), the growth inhibition in test [1] was -15.9%; in test [2] it was -15.9%; in test [3] it was 12.5%; in test [4], -18.9%; in test [5], -8.95%; in test [6], -24.4%.

As to `CC1c2c(cc(=O)n(Cc3ccccc3)c2O)C(=O)N1Cc1ccccc1` (stereo not given), the growth inhibition in test [1] is -12.6%; in test [2], 16.9%; in test [3] it was 3.85%; in test [4] it was 4.75%; in test [5] it was -23.6%; in test [6] it was 8.85%.

With `O=C(/C=C/c1ccc([N+](=O)[O-])cc1)NN=C(c1ccccc1)c1ccccc1`, the growth inhibition in test [1] was -20.4%; in test [2], -16.4%; in test [3], -12.3%; in test [4] it was -7.1%; in test [5] it was -9.5%; in test [6] it was -0.15%.
